# PubChem BioAssay (EPA / NIEHS)
# Results filed as inconclusive are left out. The source made the active and inactive calls. Rule for the calls, unless noted: active = hit-call score of the fitted dose curve at least 0.9, where 1 is the maximum; inactive = score below 0.9.
# How the values were obtained:
# [1] = read-out: E-selectin (Homo sapiens) (UniProt P16581); experiment: BSK_3C_Eselectin: BioMAP Diversity Plus: 3C Assay for Eselectin Biomarker Activity (AID 2283015); conditions: primary human endothelial cells (HUVEC); actives raise or lower the signal;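 note: cell surface E-selectin protein quantified by ELISA 24 h after dosing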
# In short: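 Primary human umbilical vein endothelial cells (3C system), read 24 h after compound addition; E-selectin measured by ELISA. Bidirectional curve fitting against DMSO baseline; cytotoxicity by parallel SRB total-protein staining.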
# [2] = read-out: Interleukin-1 alpha (IL1a), IL1A (gene 3552); experiment: BSK_BE3C_IL1a: BioMAP Diversity Plus: BE3C Assay for Interleukin-1 alpha (IL1a) Biomarker Activity (AID 2283016); conditions: primary human bronchial epithelial cells; actives raise or lower the signal
# In short: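 BE3C primary human bronchial epithelium; cpd 24 h; IL-1a by ELISA; bidirectional fit vs DMSO; parallel SRB (0.1% SRB, 10% TCA fix, 560 nm) for cytotoxicity.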
# [3] = read-out: Monocyte Chemoattractant Protein-1 (MCP1), CCL2 (gene 6347); experiment: BSK_3C_MCP1: BioMAP Diversity Plus: 3C Assay for Monocyte Chemoattractant Protein-1 (MCP1) Biomarker Activity (AID 2283017); conditions: primary human endothelial cells (HUVEC); actives raise or lower the signal
# In short: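 Human umbilical vein endothelial cells (3C system) exposed to chemicals for 24 h; MCP-1 quantified by ELISA against the DMSO baseline with bidirectional fitting, and parallel SRB staining used to assess cytotoxicity.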
# [4] = read-out: Monocyte Chemoattractant Protein-1 (MCP1), CCL2 (gene 6347); experiment: BSK_4H_MCP1: BioMAP Diversity Plus: 4H Assay for Monocyte Chemoattractant Protein-1 (MCP1) Biomarker Activity (AID 2283018); conditions: primary human endothelial cells (HUVEC); actives raise or lower the signal
# In short: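 ELISA read-out of MCP-1 from human vascular endothelial primary cells taken at 24 hours after compound exposure. Activity was fitted in both directions relative to DMSO, which served as negative control.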
# [5] = read-out: Human Leukocyte Antigen - DR isotype (HLADR), HLA-DRA (gene 3122); experiment: BSK_3C_HLADR: BioMAP Diversity Plus: 3C Assay for Human Leukocyte Antigen - DR isotype (HLADR) Biomarker Activity (AID 2283019); conditions: primary human endothelial cells (HUVEC); actives raise or lower the signal;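 for outcome: ELISA of cell-surface HLA-DR on HUVEC 24 h after dosing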
# In short: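 HUVEC monoculture, HLA-DR measured by ELISA 24 h after chemical dosing. Fitted bidirectionally against DMSO baseline; parallel SRB staining assessed cytotoxicity, with 3C proliferation read by SRB at 48 h.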
# [6] = read-out: Interleukin-8 (IL8), CXCL8 (gene 3576); experiment: BSK_3C_IL8: BioMAP Diversity Plus: 3C Assay for Interleukin-8 (IL8) Biomarker Activity (AID 2283020); conditions: primary human endothelial cells (HUVEC); actives raise or lower the signal
# In short: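 ELISA read-out of IL-8 from human umbilical vein endothelium, measured 24 h after chemical dosing. Activity is expressed relative to DMSO negative control, with both increases and decreases fitted.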
# [7] = read-out: Monokine induced gamma interferon (MIG), CXCL9 (gene 4283); experiment: BSK_3C_MIG: BioMAP Diversity Plus: 3C Assay for Monokine induced gamma interferon (MIG) Biomarker Activity (AID 2283021); conditions: primary human endothelial cells (HUVEC); actives raise or lower the signal
# In short: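 Read-out is ELISA detection of MIG on human umbilical vein endothelial cells, taken 24 h after dosing. Gain or loss of signal was scored relative to DMSO controls using bidirectional curve fitting.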
# [8] = target: human Vitamin D Receptor (VDR), VDR (gene 7421) (UniProt P11473); experiment: ATG_VDR_TRANS: Attagene TRANS-FACTORIAL HepG2 Assay for human Vitamin D Receptor (VDR) (AID 2283022; active = hit-call score of the fitted dose curve at least 0.9, where 1 is the maximum)
# In short: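 HepG2 cells were transiently transfected with GAL4-UAS reporter units and a chimeric VDR-Gal4 construct, then dosed for 24 hours. Reporter mRNA was quantified by RT-PCR, fluorescent labeling, HpaI digestion and capillary electrophoresis; gain of signal analysed vs DMSO.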
# [9] = BSK_3C_SRB: Viability Assessment in the BioMAP Diversity Plus: 3C Assay (AID 2283023); conditions: primary human endothelial cells (HUVEC);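 note: fitted both ways against DMSO so a hit may be signal rise or drop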
# In short: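 Human umbilical vein endothelial cells in the 3C system, treated 24 h. Total protein measured by 0.1% sulforhodamine B staining after 10% TCA fixation, read at 560 nm; bidirectional fit versus DMSO.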
# [10] = read-out: Matrix Metallopeptidase 1 (MMP1), MMP1 (gene 4312); experiment: BSK_BE3C_MMP1: BioMAP Diversity Plus: BE3C Assay for Matrix Metallopeptidase 1 (MMP1) Biomarker Activity (AID 2283024); conditions: primary human bronchial epithelial cells; actives raise or lower the signal
# In short: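 Human bronchial epithelial cells (BE3C system) exposed to compound for 24 h; MMP1 then quantified by ELISA. Activity was fitted in both directions relative to DMSO.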
# [11] = BSK_3C_Vis: BioMAP Diversity Plus: 3C Assay for Morphology Visualization (AID 2283025); conditions: primary human endothelial cells (HUVEC);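 note: fitted both ways so gain or loss versus DMSO counts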;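 for AC50: light microscopy image of cell morphology used as background control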
# In short: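 Chemicals were added to primary human umbilical vein endothelium, cells were incubated 24 h, and morphology was then visualized by light microscopy. Gain or loss of signal was fitted bidirectionally relative to DMSO.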
# [12] = read-out: Pselectin, SELP (gene 6403); experiment: BSK_4H_Pselectin: BioMAP Diversity Plus: 4H Assay for Pselectin Biomarker Activity (AID 2283026); conditions: primary human endothelial cells (HUVEC); actives raise or lower the signal
# In short: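 ELISA read-out of P-selectin on human umbilical vein endothelium after 24 h of dosing. Values derive from bidirectional fitting relative to DMSO. Parallel SRB protein staining flagged overt cytotoxicity.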
# [13] = BSK_BE3C_SRB: Viability Assessment in the BioMAP Diversity Plus: BE3C Assay (AID 2283028); conditions: primary human bronchial epithelial cells
# In short: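 Human bronchial epithelial primary cells in confluent culture, 24 h after chemical dosing; total protein by 0.1% SRB staining after 10% TCA fixation, read at 560 nm. Bidirectional fitting versus DMSO baseline.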
# [14] = read-out: Thrombomodulin, THBD (gene 7056); experiment: BSK_3C_Thrombomodulin: BioMAP Diversity Plus: 3C Assay for Thrombomodulin Biomarker Activity (AID 2283029); conditions: primary human endothelial cells (HUVEC); actives raise or lower the signal
# In short: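 Read-out is ELISA of thrombomodulin on human umbilical vein endothelium 24 h after chemical dosing. Gain or loss of signal is scored relative to DMSO. Overt cytotoxicity is checked in parallel cultures by sulforhodamine B staining.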
# [15] = read-out: Urokinase-type plasminogen activator receptor (uPAR), PLAUR (gene 5329); experiment: BSK_4H_uPAR: BioMAP Diversity Plus: 4H Assay for Urokinase-type plasminogen activator receptor (uPAR) Biomarker Activity (AID 2283030); conditions: primary human endothelial cells (HUVEC); actives raise or lower the signal
# In short: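 Human umbilical vein endothelial cells in the 4H system, 24 h after chemical dosing. Cell-surface uPAR measured by ELISA, fitted in both directions versus DMSO; cytotoxicity checked by SRB total protein in parallel cultures.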
# [16] = read-out: Vascular endothelial growth factor receptor 2 (Homo sapiens) (UniProt P35968); experiment: BSK_4H_VEGFRII: BioMAP Diversity Plus: 4H Assay for Vascular endothelial growth factor receptor 2 (VEGFR2) Biomarker Activity (AID 2283031); conditions: primary human endothelial cells (HUVEC); actives raise or lower the signal
# In short: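 Primary human umbilical vein endothelial cells (4H system), 24 h exposure; cell-surface VEGFR2 measured by ELISA. Bidirectional fitting versus DMSO; cytotoxicity checked in parallel by SRB total-protein staining.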
# [17] = read-out: Vascular cell adhesion molecule 1 (VCAM1), VCAM1 (gene 7412); experiment: BSK_4H_VCAM1: BioMAP Diversity Plus: 4H Assay for Vascular cell adhesion molecule 1 (VCAM1) Biomarker Activity (AID 2283033); conditions: primary human endothelial cells (HUVEC); actives raise or lower the signal;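 note: cell-surface VCAM-1 protein measured by ELISA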
# In short: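 ELISA read-out of VCAM-1 on human umbilical vein endothelium 24 hours after chemical dosing; gain or loss of signal was fitted relative to DMSO, with sulforhodamine B staining of parallel cultures flagging overt cytotoxicity.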
# [18] = read-out: Interferon-gamma inducible Protein 10 (IP10), CXCL10 (gene 3627); experiment: BSK_BE3C_IP10: BioMAP Diversity Plus: BE3C Assay for Interferon-gamma inducible Protein 10 (IP10) Biomarker Activity (AID 2283034); conditions: primary human bronchial epithelial cells; actives raise or lower the signal
# In short: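 Chemical is dosed onto human lung bronchial epithelial primary cells, cultures are incubated 24 h, and IP-10 is then quantified by ELISA. Gain or loss of signal is fitted in both directions relative to DMSO.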
# [19] = BSK_4H_SRB: Viability Assessment in the BioMAP Diversity Plus: 4H Assay (AID 2283027); conditions: primary human endothelial cells (HUVEC);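 note: cells exposed to compound for 24 h before staining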
# In short: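 Absorbance at 560 nm of SRB-stained total protein served as the viability read-out in confluent primary human umbilical vein endothelium 24 h after chemical treatment. Curves were fitted bidirectionally against DMSO as negative control.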
# [20] = read-out: Human Leukocyte Antigen - DR isotype (HLADR), HLA-DRA (gene 3122); experiment: BSK_BE3C_HLADR: BioMAP Diversity Plus: BE3C Assay for Human Leukocyte Antigen - DR isotype (HLADR) Biomarker Activity (AID 2283032); conditions: primary human bronchial epithelial cells; actives raise or lower the signal
# In short: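 ELISA read-out of HLA-DR on human lung bronchial epithelial primary cells, measured 24 h post-dosing. Both increases and decreases were scored relative to DMSO vehicle.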
# human Vitamin D Receptor (VDR), VDR (gene 7421), sequence (P11473 whole entry, looked up, the tested form may be a part): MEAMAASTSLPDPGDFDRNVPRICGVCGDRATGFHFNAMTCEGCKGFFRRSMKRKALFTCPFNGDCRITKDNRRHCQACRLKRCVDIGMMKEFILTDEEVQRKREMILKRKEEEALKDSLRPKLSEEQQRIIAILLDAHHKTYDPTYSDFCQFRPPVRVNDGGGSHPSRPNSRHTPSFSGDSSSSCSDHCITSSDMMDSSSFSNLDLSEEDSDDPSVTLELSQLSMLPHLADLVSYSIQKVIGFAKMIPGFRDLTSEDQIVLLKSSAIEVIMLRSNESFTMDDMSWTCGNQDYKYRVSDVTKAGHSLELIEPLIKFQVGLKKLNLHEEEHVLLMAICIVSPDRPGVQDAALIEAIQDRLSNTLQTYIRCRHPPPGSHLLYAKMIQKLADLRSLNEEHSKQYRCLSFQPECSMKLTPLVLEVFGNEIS
# E-selectin (Homo sapiens), sequence (P16581 whole entry, looked up): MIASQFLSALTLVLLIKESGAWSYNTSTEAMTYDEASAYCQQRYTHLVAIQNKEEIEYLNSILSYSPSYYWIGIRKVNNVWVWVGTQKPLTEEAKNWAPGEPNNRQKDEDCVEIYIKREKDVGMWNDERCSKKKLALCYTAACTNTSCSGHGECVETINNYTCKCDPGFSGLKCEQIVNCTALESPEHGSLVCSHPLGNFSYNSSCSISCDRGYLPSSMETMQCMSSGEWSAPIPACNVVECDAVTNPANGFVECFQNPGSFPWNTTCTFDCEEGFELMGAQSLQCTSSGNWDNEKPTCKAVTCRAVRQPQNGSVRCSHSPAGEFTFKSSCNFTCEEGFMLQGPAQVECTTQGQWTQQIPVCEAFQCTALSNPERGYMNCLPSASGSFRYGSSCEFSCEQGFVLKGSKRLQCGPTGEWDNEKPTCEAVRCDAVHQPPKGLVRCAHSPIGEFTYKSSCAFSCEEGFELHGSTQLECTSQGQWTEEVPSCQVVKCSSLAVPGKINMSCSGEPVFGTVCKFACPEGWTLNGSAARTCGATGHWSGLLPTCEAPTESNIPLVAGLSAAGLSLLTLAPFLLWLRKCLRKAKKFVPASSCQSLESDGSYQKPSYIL
smiles,measurement,setting,value
CCCCCCCCO,outcome,[1],inactive
same,outcome,[2],inactive
same,outcome,[3],inactive
same,outcome,[4],inactive
same,outcome,[5],inactive
same,outcome,[6],inactive
same,outcome,[7],inactive
same,outcome,[8],inactive
same,outcome,[9],inactive
same,outcome,[10],inactive
same,outcome,[11],inactive
same,outcome,[12],inactive
same,outcome,[13],inactive
same,outcome,[14],inactive
same,outcome,[15],inactive
same,outcome,[16],inactive
same,outcome,[17],inactive
same,outcome,[18],inactive
CC(C)=CCC/C(C)=C\CO,outcome,[1],inactive
same,outcome,[2],inactive
same,outcome,[3],inactive
same,outcome,[4],inactive
same,outcome,[5],inactive
same,outcome,[6],inactive
same,outcome,[7],inactive
same,outcome,[8],inactive
same,outcome,[9],inactive
same,outcome,[10],inactive
same,outcome,[12],inactive
same,outcome,[19],inactive
same,outcome,[13],inactive
same,outcome,[14],inactive
same,outcome,[15],inactive
same,outcome,[16],inactive
same,outcome,[20],inactive
same,outcome,[17],inactive
same,outcome,[18],inactive
CNCc1ccc(NC(=O)c2c[nH]c3c2C(=O)CCC3)cc1,outcome,[1],inactive
same,outcome,[2],inactive
same,outcome,[3],inactive
same,outcome,[4],inactive
same,outcome,[5],inactive
same,outcome,[6],inactive
same,outcome,[7],inactive
same,outcome,[8],inactive
same,outcome,[9],inactive
same,outcome,[10],inactive
same,outcome,[12],inactive
same,outcome,[19],inactive
same,outcome,[13],inactive
same,outcome,[14],inactive
same,outcome,[15],inactive
same,outcome,[16],inactive
same,outcome,[20],inactive
same,outcome,[17],inactive
same,outcome,[18],inactive
O=P(OC(CCl)CCl)(OC(CCl)CCl)OC(CCl)CCl,outcome,[1],inactive
same,outcome,[2],inactive
same,outcome,[3],inactive
same,outcome,[4],inactive
same,outcome,[5],inactive
same,outcome,[6],inactive
same,outcome,[7],inactive
same,outcome,[9],inactive
same,AC50,[10],7.97 µM (active)
same,AC50,[11],39 µM (active)
same,outcome,[12],inactive
same,outcome,[13],inactive
same,outcome,[14],inactive
same,outcome,[15],inactive
same,outcome,[16],inactive
same,outcome,[20],inactive
same,outcome,[17],inactive
same,outcome,[18],inactive
CCCCCCCCCCCCc1ccccc1,outcome,[1],inactive
same,outcome,[2],inactive
same,outcome,[3],inactive
same,outcome,[4],inactive
same,AC50,[5],33.2 µM (active)
same,outcome,[6],inactive
same,outcome,[7],inactive
same,outcome,[8],inactive
same,outcome,[9],inactive
same,outcome,[10],inactive
same,outcome,[11],inactive
same,AC50,[12],31.5 µM (active)
same,outcome,[19],inactive
same,outcome,[13],inactive
same,outcome,[14],inactive
same,outcome,[15],inactive
same,outcome,[16],inactive
same,outcome,[20],inactive
same,outcome,[17],inactive
same,outcome,[18],inactive
CC(C)CCO,outcome,[1],inactive
same,outcome,[2],inactive
same,outcome,[3],inactive
same,outcome,[4],inactive
same,outcome,[5],inactive
same,outcome,[6],inactive
same,outcome,[7],inactive
same,outcome,[8],inactive
same,outcome,[9],inactive
same,outcome,[10],inactive
same,outcome,[12],inactive
same,outcome,[19],inactive
same,outcome,[13],inactive
same,outcome,[14],inactive
same,outcome,[15],inactive
same,outcome,[17],inactive
same,outcome,[18],inactive
